The results in this text go back to PubChem BioAssay AID720504 (National Center for Advancing Translational Sciences (NCATS), 2013).

Among all 360,000 compounds or so, about 10,000 (2.8%) were called active. Another 4% or so got no clear call; they are omitted. What follows is part of a selection rich in actives, with near analogues and random picks from the rest. A number with no mark means an inactive call. The call rests on the fitted dose curve; in most records, active means well fitted inhibition curve with a large enough effect; inconclusive means small, poorly fitted or top-dose-only effect; inactive means flat fitted curve, though single readings scatter.
On the % scale 0 is the no-effect control and ±100 the full control effect; potency means the concentration at half of the fitted maximal effect.

Serine/threonine-protein kinase PLK1 (Homo sapiens), sequence (P53350 whole entry, looked up, the tested form may be a part): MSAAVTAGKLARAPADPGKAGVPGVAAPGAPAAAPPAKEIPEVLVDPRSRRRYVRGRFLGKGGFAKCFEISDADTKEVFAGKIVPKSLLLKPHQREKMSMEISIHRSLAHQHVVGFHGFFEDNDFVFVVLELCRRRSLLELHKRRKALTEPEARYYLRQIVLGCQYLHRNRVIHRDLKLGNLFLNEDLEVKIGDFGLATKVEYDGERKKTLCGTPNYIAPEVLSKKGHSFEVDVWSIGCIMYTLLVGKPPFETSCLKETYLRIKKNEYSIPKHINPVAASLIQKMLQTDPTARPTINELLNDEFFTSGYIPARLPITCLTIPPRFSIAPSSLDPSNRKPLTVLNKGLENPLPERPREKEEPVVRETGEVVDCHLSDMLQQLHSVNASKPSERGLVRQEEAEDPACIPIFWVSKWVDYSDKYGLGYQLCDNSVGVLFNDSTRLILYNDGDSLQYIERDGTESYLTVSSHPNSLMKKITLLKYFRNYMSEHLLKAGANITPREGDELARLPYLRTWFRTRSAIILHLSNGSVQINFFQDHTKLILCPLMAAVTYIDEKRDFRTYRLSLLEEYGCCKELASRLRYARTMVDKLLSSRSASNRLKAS

The assay addresses Serine/threonine-protein kinase PLK1 (Homo sapiens) (UniProt P53350). Put plainly: qHTS for Inhibitors of PLK1-PDB (polo-like kinase 1 - polo-box domain): Primary Screen. Further: nearly all actives have a fitted effect of over 65% in size. On max response, negative = inhibition: series mostly up to about 57 µM. Conditions: Plk1 PBD binding of FITC phosphopeptide, fluorescence polarization.
For the compound `COc1ccc(N(CC(=O)NCC2CCCO2)C(=O)CCC(=O)Nc2nccs2)c(OC)c1` (stereo not given), the max response, negative = inhibition is -9.55%.
On the same count and under the same terms, as for `CC1(C)Cc2ccccc2-c2[nH]c(=S)[nH]c(=O)c21`, the figure is -13.9%.
In the case of `Nc1ccc(S(=O)(=O)Nc2nccc(/C=C/c3ccc(Br)s3)n2)cc1`, the Potency is 9.47 µM (active).
With `CC1=NN(C(=O)c2ccccc2Br)C(O)(c2cccnc2)C1` (stereo not given), the max response, negative = inhibition was -6.62%.
With `CC(C)OCCCNC(=O)CN1C(=O)/C(=C/c2ccccc2F)Oc2ccccc21`, the Potency is 26.7 µM (active).
For the compound `CCOC(=O)c1c(NC(=O)C2CC=CCC2C(=O)O)sc(C)c1CC` (stereo not given), the Potency was 26.7 µM (active).
Regarding `COCOc1cccc(CN2CCC(C)(Oc3ccc(SC)cc3)C2)c1` (stereo not given), the max response, negative = inhibition is -0.463%.
For the compound `CC(C)Oc1ccc(CCc2n[nH]c(=S)n2Cc2ccccc2)cc1`, the max response, negative = inhibition was -8.99%.
The same measure, in the same setting: next, `COc1ccc(C(=O)N2CCC(C(=O)Nc3cccc(C)c3)CC2)cc1OC`: -1.21%; `O=C(C[C@H]1CC[C@@H](NC(=O)c2ccncc2)[C@@H](CO)O1)NCC1CC1`: -5.23%.
With `CCc1ccccc1N(CC(=O)NCC1CCCO1)C(=O)CCC(=O)Nc1nccs1` (stereo not given), the Potency was 21.2 µM (active).
For the compound `CC(=O)Nc1ccccc1NC(=O)c1cc(C)cc(C)c1`, the Potency was 9.47 µM (active).
Turning to `Nc1nc2ncccn2c1-c1ccccc1`, the max response, negative = inhibition was -5.06%.
The same measure, in the same setting: as for `C[C@H]1NS(=O)(=O)c2cc(Cl)ccc2O[C@@H]1c1ccccc1`, the figure is -5.69%; as for `COC(=O)C1(C(=O)OC)C[C@H](c2ccccc2)N(Cc2ccccc2OC)[C@@H]1c1ccccc1`, -15.2%; as for `CC(C)C1Cc2[nH][nH]c(=O)c2C(c2ccc(Cl)cc2)O1` (stereo not given), -26.3%.
Regarding `CCCNC(=O)c1cc(C2CCCCN2C(=O)OC)on1` (stereo not given), the max response, negative = inhibition was -6.79%.
As to `Cc1ccc(S(=O)(=O)NCCSc2ccccc2)cc1[N+](=O)[O-]`, the max response, negative = inhibition was 1.72%.
With `O=C(CCc1nnc(Cc2ccc3c(c2)OCO3)o1)NCCc1ccccc1Cl`, the Potency is 21.2 µM (active).
Regarding `COc1ccc(OC)c(NC(=O)C2(C)CCN2C(=O)Cc2ccccc2)c1` (stereo not given), the max response, negative = inhibition is -5.3%.
`Cc1c(C)c2ccc(OCC(=O)N3CCN(c4cccc(Cl)c4)CC3)cc2oc1=O`: the max response, negative = inhibition was -4.22%.
With `COc1cc(C=NC2CCCCC2)ccc1O`, the max response, negative = inhibition is 4.49%.
On the same count and under the same terms, as for `CCc1nnc(NS(=O)(=O)c2ccc(NC(=O)c3cccc(OC(F)(F)C(F)F)c3)cc2)s1`, the figure is -23.6%.
Turning to `CC(C)c1ccc(CC(=O)N2CCC2(C)C(=O)NS(=O)(=O)c2ccc(C(C)(C)C)cc2)cc1` (stereo not given), the max response, negative = inhibition was -5.51%.
Take `O=C(O)c1ccccc1N=N/C(=N/Nc1cc(S(=O)(=O)O)ccc1O)c1ccccc1`: the Potency was 16.8 µM (active).
As to `COc1ccccc1N1CCN(c2ncnc3sc(C)c(-c4ccccc4)c23)CC1`, the max response, negative = inhibition is 8.83%.
For the compound `C[C@@H]1CCCCO[C@H](CN(C)Cc2ccccc2)[C@@H](C)CN([C@H](C)CO)C(=O)c2cc(NS(=O)(=O)c3ccc(Cl)cc3)ccc2O1`, the max response, negative = inhibition is -7.57%.
Still for that read-out and setting: next, `Cc1cccc(OCC(O)Cn2c(N3CCCCC3)nc3c2c(=O)[nH]c(=O)n3C)c1` (stereo not given): -3.66%.
For the compound `O=C(COC(=O)/C=C/c1cn(-c2ccccc2)nc1-c1cccnc1)Nc1ccc(Cl)cc1Cl`, the max response, negative = inhibition was 13.1%.
For the compound `COC(=O)c1ccccc1N=NNc1ccc([N+](=O)[O-])cc1`, the max response, negative = inhibition was 0.193%.
Still for that read-out and setting: as for `O=C(Nc1ccc(OCCO)cc1)c1csc([C@H]2C[C@H](O)[C@@H](CO)O2)n1`, the figure is -5.62%.
Turning to `Cc1ccccc1NC(=O)CSC(=O)c1ccccc1`, the Potency is 10.6 µM (active).
In the case of `Cc1ccc(Cc2c(-c3ccc(C)cc3)nc3c4ccccc4ccn23)cc1`, the max response, negative = inhibition is 5.48%.
The same measure, in the same setting: next, `CCOc1cc(/C=N/NC(=O)c2c(C)nc3ccc(Cl)cn23)ccc1O`: -0.787%; `CN1OC[C@@H]2CN(C(=O)c3ccc(-c4ccccc4)cc3)[C@H](c3ccc(-c4cccc(F)c4)cc3)C[C@@H]21`: -8.48%.
With `CCOc1ccc(N(CC(=O)OC)S(=O)(=O)c2c(C)noc2C)cc1`, the Potency is 26.7 µM (active).
In the case of `N#CCCN(C(=S)Nc1ccc(Cl)c(Cl)c1)C1CCCCC1`, the max response, negative = inhibition is -9.12%.
In the case of `C1=C(CCNc2ncnc3c2cnn3-c2ccccc2)CCCC1`, the Potency was 3.36 µM (active).
Regarding `O=S(=O)(c1ccc(-c2ccccc2)cc1)N1CCCC1`, the max response, negative = inhibition was -5.48%.
`OC[C@@H]1CN(Cc2ccc(Cl)cc2)C[C@H](n2cnc3c(NCc4ccncc4)ncnc32)O1`: the max response, negative = inhibition is -6.44%.
Still for that read-out and setting: as for `COc1ccc(C2CC(c3ccccc3)=NN2C(=O)COC(=O)COc2ccccc2)cc1` (stereo not given), the figure is -2.07%; as for `Cc1ccc(-n2c(C)cc(C(=O)CSc3nnc4ccccn34)c2C)cc1`, -3.52%.
Consider `Cc1sc(NC(=O)C2=COCCO2)c(C#N)c1C`, for which the Potency was 11.9 µM (active).
Regarding `OC[C@@H]1CN(Cc2ccncc2)C[C@H](n2cnc3c(N4CCN(c5ccccc5)CC4)ncnc32)O1`, the max response, negative = inhibition is -12.1%.
Still for that read-out and setting: as for `C=CCc1ccccc1OCC(O)CN1CCN(CCO)CC1` (stereo not given), the figure is 1.6%; as for `N#CC1(Nc2ccc3c4c(cccc24)CC3)CCCCC1`, -12.6%.
Still for that read-out and setting: next, `CCn1c(COc2c(C)cccc2C)nnc1SCc1nc2ccccc2c(=O)[nH]1`: -11.4%.
Take `COc1ccc(C(=O)N2CCCCC2c2cc(C(=O)Nc3ccc(F)c(Cl)c3)no2)cc1` (stereo not given): the max response, negative = inhibition is -10.1%.
Take `Fc1ccc(/C=N/n2c(COc3ccccc3)n[nH]c2=S)cc1`: the Potency was 23.8 µM (active).
For the compound `CCOc1c(Br)cc(/C=C2\C(=O)N(CCC#N)N=C2C)cc1OC`, the Potency is 1.06 µM (active).
With `CC(C)(C)Cc1c(C2CCCCC2)nc2ccc(Br)cn12`, the max response, negative = inhibition is 3.52%.
Regarding `COC(=O)c1cccc(-n2[nH]nnc2=S)c1`, the Potency was 23.8 µM (active).
With `COc1ccc(CCCc2nnc(SCc3nc4ccccc4c(=O)[nH]3)n2C)cc1`, the Potency is 3.77 µM (active).
Take `COc1cccc(C(NC(C)=O)c2nc(-c3ccccc3OC)cs2)c1` (stereo not given): the max response, negative = inhibition was -10%.
On the same count and under the same terms, next, `CCc1ccc(OC2(C)CCN(CCOc3ccc(C)cc3)C2)cc1` (stereo not given): 0.495%.
Still for that read-out and setting: next, `CC1(Oc2cccc(F)c2)CCN(Cc2ccccc2OC(F)F)C1` (stereo not given): -10.6%.
On the same count and under the same terms, next, `Cc1ccc(-c2nc3c(Cl)cc(C(F)(F)F)cn3c2Cc2cccc(Cl)c2)cc1`: 4.46%; `CCOc1ccc(NS(=O)(=O)c2ccc(C(=O)NCC3CCCO3)cc2)cc1` (stereo not given): 1.53%.
Consider `Cc1nccn1-c1ccc(NC(=O)[C@H]2O[C@@H](n3ccc(=O)[nH]c3=O)[C@H](O)[C@@H]2O)cc1`, for which the max response, negative = inhibition is 0.546%.
Regarding `C=CCOc1cccc(C2C(C(=O)c3ccc(C)o3)=C(O)C(=O)N2CCN2CCOCC2)c1` (stereo not given), the max response, negative = inhibition is -19.4%.
Still for that read-out and setting: next, `CC(C)C[C@H]1CNC(=O)C(=O)N1C[C@H]1CCCN1C[C@H](Cc1ccc(O)cc1)N1C[C@H](CC(C)C)N(CC2CCCCCC2)C(=O)C1=O`: -0.278%; `Cc1cc(C(=O)COC(=O)C2CC2)c(C)n1-c1ccc(F)cc1`: 3.31%; `CC(=O)Nc1cc(-c2ccc(N3CCN(C)CC3)cc2)cn2c(-c3cccc(C(=O)N(C)C)c3)cnc12`: -2.75%.
As for `COC(=O)c1ccccc1N=Nc1c(C)[nH][nH]c1=O`, the Potency was 23.8 µM (active).
`OC[C@@H]1CN(Cc2ccc(-c3ccccc3)cc2)C[C@H](n2cnc3c(NC4CCCC4)ncnc32)O1`: the max response, negative = inhibition is 4%.
In the case of `COc1cc(C(=S)N2CCOCC2)cc(OC)c1OC(=O)c1ccc([N+](=O)[O-])cc1[N+](=O)[O-]`, the max response, negative = inhibition was -24.3%.
Take `Cc1ccc(NC(=O)COC(=O)CN2CCSC2=O)cc1F`: the max response, negative = inhibition is 3.55%.
As for `CCCCCCn1c(=O)n2n(c1=O)C[C@]1(OC(=O)NCc3ccc(OC)c(OC)c3)CN(S(=O)(=O)c3ccc(C)cc3)C[C@]1(O)C2`, the max response, negative = inhibition was -2.55%.
Regarding `O=C(Nc1ccc(N2CCOCC2)cc1)c1cccc(S(=O)(=O)N2CCOCC2)c1`, the max response, negative = inhibition was -5.11%.
Still for that read-out and setting: next, `CCn1c(SCC(=O)N/N=C/c2ccccc2OCC(=O)O)nnc1-c1ccc(C(C)(C)C)cc1`: 5.13%.
On the same count and under the same terms, next, `CCc1ccccc1NC(=O)CN(C)S(=O)(=O)c1ccc2c(c1)c(=O)n(C)c(=O)n2C`: -2.91%.
For `CC(C)(C)C(=O)c1cnc(Nc2ccccc2)s1`, the max response, negative = inhibition is -4.38%.
Same read-out and setting: next, `CC1CCN(c2nc3c(c(=O)[nH]c(=O)n3C)n2CCCc2ccccc2)CC1`: -10.5%.
Consider `O=C(NC1CC1)C(Cc1ccccc1)NS(=O)(=O)c1ccccc1F` (stereo not given), for which the Potency was 23.8 µM (active).
`Cc1nc(C(F)(F)F)ccc1C(=O)N1CCC1(C)C(=O)NS(=O)(=O)c1ccccc1Cl` (stereo not given): the max response, negative = inhibition is -15.4%.
`NC1=CC(=O)C(=O)c2cccnc21`: the max response, negative = inhibition is -7.35%.
Consider `CC1=NN(C(=O)Cc2ccc(C)cc2)C(O)(c2cccnc2)C1` (stereo not given), for which the Potency was 23.8 µM (active).
`COC(=O)Cc1c(-c2[nH]c3ccccc3c2CC(=O)OC)[nH]c2ccccc12`: the max response, negative = inhibition was 0.279%.
For the compound `CN(Cc1ccccc1)C(=O)CCC1CCN(C(=O)c2ccco2)CC1`, the max response, negative = inhibition is -7.2%.
Same read-out and setting: next, `C[C@H](NC(=O)[C@@H]1CCCN1C(=O)[C@@H]1CCCN1C(=O)c1ccccc1)c1ccccc1`: -0.0066%; `CCCCn1nnnc1C1(C)CCC(=O)N1Cc1ccc(OC)c(OC)c1` (stereo not given): -1.18%; `Cc1cccc(CN2CCN(C3CN(Cc4cn(Cc5ccccc5F)nn4)S(=O)(=O)C3)CC2)c1` (stereo not given): 3.36%.
Same read-out and setting: next, `Cc1ccc(S(=O)(=O)/N=C(/Nc2ccccn2)c2ccc(Cl)cc2)cc1`: -1.19%.
In the case of `CCc1ccc(-n2c(=S)sc3c(=O)n(-c4ccccc4OC)c(=S)[nH]c32)cc1`, the Potency is 11.9 µM (active).
Consider `CSc1ccc(CN2CCC2(C)C(=O)Nc2ccc(C)c(O)c2)cc1` (stereo not given), for which the max response, negative = inhibition was 4.93%.
